The record followed here is the supplement of paper PMC6555819.

One assay has as its system THRa:RXRa (NR concentration 90 nM, RXRa partner concentration 90 nM). Nature of the assay: PBM binding z-score (relative to random genomic background probes); higher = stronger binding; sequences stand for … in GC…GCGATTGACAGCGTAGAATGAAGG
In short, it runs like this: (§1)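 Antibodies against each partner of ligand-free nuclear receptor dimers (one per run) detected binding on custom Agilent 4×180K protein-binding microarrays after 1 h incubation. The double-stranded probes had 34-nt variable regions carrying direct-repeat seeds, single-nucleotide variants, half-site ablations and random human genomic background sequences. Binding z-scores, from regression-normalized fluorescence, use the random background probes as reference.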
Take TAGCCTAGGTCATTCAGGGGCCAGTATGGAAAGC: the PBM binding z-score came to 3.67. Still for that read-out and setting: next, CGAACTAGGTGACCAGGACAGTGAAGAGGTTGGA: 1.36; ACTTACGGGTCAACGAAGTTATAGCACGCGTATA: 2.78; CAAACTAGGTCACGAGGTCAAAGTCCGCTTCCCG: 4.76. AGCTCTAGGTAAAAGTTCAGTGAATCCCGAGGAT returned a PBM binding z-score of 1.14.

As for CGAACTAGGTCAAAGGACACTGAAAGGCGACGTA, the PBM binding z-score worked out at 2.69.

In the case of TAGCCTAGGTCATAGGCCAGTATACCACGCGAAC, the PBM binding z-score amounted to 2.65. The same measure, in the same setting: then CGAACTAGGCCACCAGGACAGTGAAGAGGTTGGA, with 0.954.

ATATGTAGGTTAGGGTCATTCCGAAAGTAGGGAA registered a PBM binding z-score of 4.18. With CGTCCAAGGGCAATGCTAGGTCAGTGAAAGCATT, the PBM binding z-score was determined as 2.98.

AGAATGGGGTTAAGATCAGGGAAACAGAATACAT returned a PBM binding z-score of 3.23. Still for that read-out and setting: then CCGAGTAGGTTACGAGGGGGCACTCAGTGCGAAT, with 3.74.

TTACCAAGGTAAAAGGTCGTTGATGCACGCCTTG gave a PBM binding z-score of 2.63. Same read-out and setting: then GCTTACGGGTCAAAGGTTATGGCATGAATAGAAT, with 3.79; and ACTCGGAGGACAAAGGTAAGAGCTACGCCAGTGA, with 0.863. In turn, CAATCTAGGTCACAGAGGTCAAAGTCCGTGCGTA gave a PBM binding z-score of 4.8. Still for that read-out and setting: then CGAACTAGGTCACCAGGACAGTGATGAGGTTGGA, with 3.42.

For a further assay, the system named is THRa homodimer (NR concentration 90 nM). Described as above. Summed up:
as §1
CTATGTAGTTTAAGGGGGTCATTCAGTTTGAAAG showed a PBM binding z-score of 2.91. The same measure, in the same setting: then GTACCAAGGTGAATAGGTCGTTGATGAGTAGGCG, with 0.526; and ATGGAAAGGTCGTGAGGTGAGTATACAGAAAGGC, with 2.1; and AGAATGAGGTTACCAGAGATCAGGGAAACGCTTG, with 0.705. The same measure, in the same setting: next, CAAAGTAGGTCACGAAAGGTCAAAGTCGAATGAC: 1.49; TCGAGTAGGTTACGGGGGCCTTCAGGGATGAAGA: 0.405; CCGAGTAGGTTCCGAGGGGGCATTCAGTGCGAAT: 1.1. Still for that read-out and setting: then AGAATGAGGTTAAGATTAGGGAAACAGAATACAT, with 0.72; and ATATGTATGTTAGGGTCATTCAGAAAGTAGGGAA, with 3.17; and ATATCTAGGTTAGGGTCATTCAGAAAGTAGGGAA, with 3.56. In turn, CGAACTAGGTCACCAGGACAGTCAAGAGGTTGGA displayed a PBM binding z-score of 1.89. On the same count and under the same terms, next, CAAACTAGGTCACGAAAGGTCAAAATCGAATGAC: 2.42; AGTCAGAGTTCATCTAGGTAACGTAAGATATGCT: 0.225. Still for that read-out and setting: next, CAAAATAGGTCAAGGTCAAAGTCGGTTTGTGCCA: 3.55. Same read-out and setting: next, TCGCGTAGGTTACGGGGGCATTCAGGGATGAAGA: 1.5; CCTGCTAGGTCTATGGTCAGCTAAAGCAGCTCGC: -0.394.

As for CCGAGTAGCTTACGAGGGGGCATTCAGTGCGAAT, the PBM binding z-score is -0.07. Sequence AGATTGAGGTTACCAAAGATCAGGGAAACGCTTG yielded a PBM binding z-score of 1. The same measure, in the same setting: next, GGAACGAGCGCAAAGTTGATAGCATCTGTCGACG: -1.24. TCTAGTTGGTCAAAGGTCAAACACTCGAAATGCG gave a PBM binding z-score of 1.45. For CTATGTAGGTTAAGGGGGTCGTTCAGTTTGAAAG, the PBM binding z-score was determined as 1.62. On the same count and under the same terms, then TATACAGGATCAAAGGCCAGAGTACGAATGTCGA, with -0.472; and TAGCCTAGGTCATTCAGGGGCCAGTATGGAAAGC, with 0.641; and CGAACTAGGTGACCAGGACAGTGAAGAGGTTGGA, with 0.885. Regarding ACTTACGGGTCAACGAAGTTATAGCACGCGTATA, the PBM binding z-score was -0.0625. Still for that read-out and setting: next, CAAACTAGGTCACGAGGTCAAAGTCCGCTTCCCG: 4.67; AGCTCTAGGTAAAAGTTCAGTGAATCCCGAGGAT: 0.029. Same read-out and setting: then CGAACTAGGTCAAAGGACACTGAAAGGCGACGTA, with 0.861. On the same count and under the same terms, next, TAGCCTAGGTCATAGGCCAGTATACCACGCGAAC: 0.622; CGAACTAGGCCACCAGGACAGTGAAGAGGTTGGA: 0.3; ATATGTAGGTTAGGGTCATTCCGAAAGTAGGGAA: 3.01.

CGTCCAAGGGCAATGCTAGGTCAGTGAAAGCATT: the PBM binding z-score was 0.346. On the same count and under the same terms, next, AGAATGGGGTTAAGATCAGGGAAACAGAATACAT: 1.67. The same measure, in the same setting: then CCGAGTAGGTTACGAGGGGGCACTCAGTGCGAAT, with 0.205; and TTACCAAGGTAAAAGGTCGTTGATGCACGCCTTG, with 0.000698; and GCTTACGGGTCAAAGGTTATGGCATGAATAGAAT, with 0.408. ACTCGGAGGACAAAGGTAAGAGCTACGCCAGTGA: the PBM binding z-score was -0.169.

As to CAATCTAGGTCACAGAGGTCAAAGTCCGTGCGTA, the PBM binding z-score is 3.43. Same read-out and setting: then CGAACTAGGTCACCAGGACAGTGATGAGGTTGGA, with 2.08.
